The nature of assay [1]: qHTS Validation Assay to Find Inhibitors of Chronic Active B-Cell Receptor Signaling (AID 485345; active = well fitted curve in the direction sought with a large enough effect in the main read-out, with a control signal flat, not every such curve was filed as active). In outline:
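TMD8 ABC-DLBCL cells with dox-inducible green luciferase–IκBα fusion and red native luciferase; compounds 46 uM–3 nM, 4 h at 37C with doxycycline in 0.5% FBS IMDM. Green/red ratio normalized to basal and 10 uM MG-132.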
On the technique in general: qHTS replaces the single test concentration by a dilution series.

Assay [2] concerns the target Beta-2 adrenergic receptor (Homo sapiens) (UniProt P07550). Description: qHTS validation assay of beta-arrestin-biased ligands of beta2-adrenergic receptor (AID 485366). The method in brief:
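Compound series up to 46 microM applied to beta2-AR/beta-arrestin Tango cells, 18 hr, 37 degrees C, 5% CO2. Read-out: tTA-driven luciferase luminescence, converted to %Activity; concentration-response curves assigned curve classes.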

The nature of assay [3]: Quantitative high throughput screen for delayed death inhibitors of the malarial parasite plastid, 96 hour incubation (AID 488745). Note: nearly all actives have a fitted effect of over 70% in size. Note: potency is the fitted concentration of half-maximal effect. In outline: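 Readout is firefly luciferase luminescence from an integrated reporter in P. falciparum; lower signal marks inhibited growth. Cultures at 2% hematocrit and 0.1% parasitemia were treated with compound across two generations (96 h, 37 C, 5% CO2).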

The nature of assay [4]: Quantitative high throughput screen for delayed death inhibitors of the malarial parasite plastid, 48 hour incubation (AID 488752). Note: nearly all actives have a fitted effect of over 65% in size. Note: potency is the fitted concentration of half-maximal effect. In outline: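 First, compound was pinned into RPMI 1640 medium containing 0.5% Albumax. Next, reporter-parasite-infected erythrocytes were added to 2% hematocrit and 0.1% parasitemia. After 48 h at 37 C under 5% CO2, luciferase detection reagent was added and luminescence read.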

For assay [5], the target named is Thioredoxin reductase 1, cytoplasmic (Rattus norvegicus) (UniProt O89049). Description: qHTS Assay for Substrates of Mammalian Selenoprotein Thioredoxin Reductase 1 (TrxR1) (AID 488772).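 Note: series mostly up to about 57 µM; a drop in NADPH fluorescence below the no-compound background marks a TrxR1 substrate.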 The method in brief: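 In this dual-purpose format, potential substrates are identified from the first fluorescence read after selenite addition, not from the 8-minute delta. Rat enzyme is preincubated with NADPH and then with compound at ~22 deg C.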
Sequence of Thioredoxin reductase 1, cytoplasmic (Rattus norvegicus) (O89049 whole entry, looked up): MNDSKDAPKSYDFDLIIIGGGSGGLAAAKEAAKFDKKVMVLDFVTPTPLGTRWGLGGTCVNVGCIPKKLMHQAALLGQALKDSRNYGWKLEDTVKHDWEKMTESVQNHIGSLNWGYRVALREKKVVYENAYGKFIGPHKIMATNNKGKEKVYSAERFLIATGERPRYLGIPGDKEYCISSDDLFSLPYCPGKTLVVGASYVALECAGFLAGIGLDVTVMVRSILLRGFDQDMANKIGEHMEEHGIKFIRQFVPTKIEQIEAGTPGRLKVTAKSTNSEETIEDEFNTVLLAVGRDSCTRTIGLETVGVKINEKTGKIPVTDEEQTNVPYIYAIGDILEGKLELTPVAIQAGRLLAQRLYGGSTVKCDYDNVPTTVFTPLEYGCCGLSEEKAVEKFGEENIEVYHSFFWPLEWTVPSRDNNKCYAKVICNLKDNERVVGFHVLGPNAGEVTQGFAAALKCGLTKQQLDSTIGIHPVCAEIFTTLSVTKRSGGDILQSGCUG

Assay [6] has the same target. Description: qHTS Assay for Inhibitors of Mammalian Selenoprotein Thioredoxin Reductase 1 (TrxR1) (AID 488773). Note: nearly all actives have a fitted effect of over 40% in size. Note: potency is the fitted concentration of half-maximal effect. The settings on record: Potency: inhibition. The method in brief: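 Inhibition is scored from the loss of NADPH fluorescence between first and last reads of an 8-min kinetic run. Selenite (400 uM) was the substrate, added after 15 min compound preincubation at room temperature.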

Assay [7] deals with Flap endonuclease 1 (Homo sapiens) (UniProt P39748). Description: qHTS Validation Assay for the Inhibitors of Human Flap endonuclease 1 (FEN1) (AID 488816). In outline:
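Steps: add FEN1 (10 nM reagent) or buffer only; pin compounds; hold 15 min at room temperature; start with substrate, 50 nM final; read at 0 and 15 min; correct, normalize and fit a four-parameter Hill curve.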

In assay [8] the target is ATP-dependent 6-phosphofructokinase (Trypanosoma brucei brucei) (UniProt O15648). Description: qHTS Validation Assay to Find Inhibitors of T. brucei phosphofructokinase (AID 485368). In outline: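 qHTS format, up to 57 uM. PFK 1.25 nM; F6P 0.5 mM; ATP 0.1 mM; 5 mM MgCl2, 0.01% Tween20, 0.1% BSA; 0.1 M TEA pH 8.0; 45 min RT; ADP-Glo readout; no-enzyme control = full inhibition.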
Sequence of ATP-dependent 6-phosphofructokinase (Trypanosoma brucei brucei) (O15648 whole entry, looked up): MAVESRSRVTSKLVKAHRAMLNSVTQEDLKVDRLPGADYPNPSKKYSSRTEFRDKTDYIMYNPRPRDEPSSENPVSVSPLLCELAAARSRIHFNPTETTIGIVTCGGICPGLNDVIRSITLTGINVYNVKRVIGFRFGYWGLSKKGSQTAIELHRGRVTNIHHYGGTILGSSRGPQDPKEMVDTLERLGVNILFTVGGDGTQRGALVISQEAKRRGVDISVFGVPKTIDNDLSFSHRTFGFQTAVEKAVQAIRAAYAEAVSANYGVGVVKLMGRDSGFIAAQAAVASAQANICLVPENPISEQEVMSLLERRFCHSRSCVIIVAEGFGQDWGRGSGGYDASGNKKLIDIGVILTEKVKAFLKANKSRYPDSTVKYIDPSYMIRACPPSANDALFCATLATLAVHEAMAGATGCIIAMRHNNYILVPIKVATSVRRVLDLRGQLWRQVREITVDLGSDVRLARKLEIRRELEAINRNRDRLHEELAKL

Assay [9] addresses M-phase phosphoprotein 8 (Homo sapiens) (UniProt Q99549). Description: qHTS Validation Assay for Inhibitors for MPP8 Chromodomain Interactions with Methylated Histone Tails (AID 488949). Note: nearly all actives have a fitted effect of over 55% in size. Note: potency is the fitted concentration of half-maximal effect. In outline:
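Disruption of the preformed MPP8–trimethyl-H3K9 peptide complex (both 50 nM, 30 min, RT) is measured after 30 min compound exposure, using AlphaScreen proximity beads; aurintricarboxylic acid titration serves as plate control.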

Assay [10] deals with Chromobox protein homolog 1 (Homo sapiens) (UniProt P83916). Description: qHTS Validation Assay for Inhibitors of HP1-beta Chromodomain Interactions with Methylated Histone Tails (AID 488953). Note: nearly all actives have a fitted effect of over 50% in size. Note: potency is the fitted concentration of half-maximal effect. The method in brief: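 Disruption of preformed HP1-beta:H3K9me3 peptide complexes (both 50 nM, PBS pH 7.4 with 0.01% Tween-20) is measured by AlphaScreen after 30 min compound exposure at room temperature, using streptavidin donor and nickel chelate acceptor beads at 10 ug/mL final.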
Sequence of Chromobox protein homolog 1 (Homo sapiens) (P83916 whole entry, looked up): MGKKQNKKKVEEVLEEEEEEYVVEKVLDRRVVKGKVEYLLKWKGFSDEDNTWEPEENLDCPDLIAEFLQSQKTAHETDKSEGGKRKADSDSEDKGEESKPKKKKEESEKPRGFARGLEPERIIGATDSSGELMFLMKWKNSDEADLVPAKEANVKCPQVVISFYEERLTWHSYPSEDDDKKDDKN

Inconclusive results are not listed. Activity calls are given as the source filed them. Unless noted, calls come from the whole dose curve; as a rule, active = well fitted curve in the direction sought with a large enough effect; inconclusive = small, poorly fitted or top-dose-only effect, or another doubt; inactive = no such curve, though single readings can be large; an effect the other way counts as inactive or inconclusive.

Sequence of M-phase phosphoprotein 8 (Homo sapiens) (Q99549 whole entry, looked up): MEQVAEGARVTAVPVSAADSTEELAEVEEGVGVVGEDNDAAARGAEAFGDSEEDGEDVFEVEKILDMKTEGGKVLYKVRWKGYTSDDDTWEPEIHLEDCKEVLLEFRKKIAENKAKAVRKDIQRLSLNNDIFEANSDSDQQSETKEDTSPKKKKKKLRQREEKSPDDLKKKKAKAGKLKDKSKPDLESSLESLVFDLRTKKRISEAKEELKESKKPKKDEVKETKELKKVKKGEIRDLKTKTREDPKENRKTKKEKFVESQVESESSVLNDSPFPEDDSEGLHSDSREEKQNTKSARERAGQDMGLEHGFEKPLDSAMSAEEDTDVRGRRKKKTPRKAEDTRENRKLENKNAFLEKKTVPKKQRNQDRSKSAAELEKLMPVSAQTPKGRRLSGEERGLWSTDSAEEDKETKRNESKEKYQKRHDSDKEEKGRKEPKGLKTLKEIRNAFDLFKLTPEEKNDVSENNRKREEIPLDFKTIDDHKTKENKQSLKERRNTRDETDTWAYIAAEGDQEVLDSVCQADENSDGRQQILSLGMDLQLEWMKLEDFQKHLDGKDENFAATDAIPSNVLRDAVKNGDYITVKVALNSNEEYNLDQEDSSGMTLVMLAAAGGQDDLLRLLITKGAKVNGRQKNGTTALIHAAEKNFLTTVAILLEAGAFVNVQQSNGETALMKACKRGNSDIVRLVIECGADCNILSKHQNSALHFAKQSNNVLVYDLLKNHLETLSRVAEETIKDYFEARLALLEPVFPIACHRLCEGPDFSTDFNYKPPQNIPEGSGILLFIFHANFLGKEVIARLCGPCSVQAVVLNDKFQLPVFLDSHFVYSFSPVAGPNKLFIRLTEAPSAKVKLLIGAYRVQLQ
Sequence of Flap endonuclease 1 (Homo sapiens) (P39748 whole entry, looked up): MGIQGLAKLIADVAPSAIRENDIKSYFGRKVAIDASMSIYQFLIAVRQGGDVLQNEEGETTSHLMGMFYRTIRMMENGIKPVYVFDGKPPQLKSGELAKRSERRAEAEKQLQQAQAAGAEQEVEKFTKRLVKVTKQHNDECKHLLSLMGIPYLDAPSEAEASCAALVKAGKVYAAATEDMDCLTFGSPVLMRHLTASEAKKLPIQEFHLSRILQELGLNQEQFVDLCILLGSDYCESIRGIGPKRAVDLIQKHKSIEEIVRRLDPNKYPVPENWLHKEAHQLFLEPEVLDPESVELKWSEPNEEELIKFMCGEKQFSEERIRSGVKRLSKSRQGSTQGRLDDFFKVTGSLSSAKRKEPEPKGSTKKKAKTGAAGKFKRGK
Sequence of Beta-2 adrenergic receptor (Homo sapiens) (P07550 whole entry, looked up): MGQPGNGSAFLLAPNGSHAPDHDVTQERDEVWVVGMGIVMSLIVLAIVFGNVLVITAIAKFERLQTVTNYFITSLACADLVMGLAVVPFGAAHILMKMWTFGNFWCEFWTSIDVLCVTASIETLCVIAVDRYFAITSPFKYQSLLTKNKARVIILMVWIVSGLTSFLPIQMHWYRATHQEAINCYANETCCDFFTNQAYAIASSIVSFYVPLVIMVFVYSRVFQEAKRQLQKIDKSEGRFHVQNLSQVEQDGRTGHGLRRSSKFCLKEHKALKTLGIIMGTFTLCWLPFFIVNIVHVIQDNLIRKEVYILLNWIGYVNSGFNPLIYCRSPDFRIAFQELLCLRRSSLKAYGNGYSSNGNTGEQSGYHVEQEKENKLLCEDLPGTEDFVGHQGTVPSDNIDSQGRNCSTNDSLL

For the molecule `NCCCCCC(=O)O`, the Potency entry in assay [1], in assay [3], in assay [4], in [6] and in assay [7] was “inactive” throughout. For the same molecule, the outcome in assay [2] and in assay [5] was inactive.
`Nc1nnc(-c2cccc(Cl)c2Cl)c(N)n1`: the Potency entry in assay [1], in [8], in assay [3], in [4], in assay [6] and in assay [7] was “inactive” throughout. Moreover, in assay [2], the call was inactive.
On to `Cc1cc(C(C)(C)C)c(O)c(C)c1CC1=NCCN1`, for which the Potency entry in assay [1], in [3], in assay [4], in assay [6] and in assay [7] was “inactive” throughout. In addition, the outcome in assay [2] and in assay [5] was inactive.
On to `COc1nc(C)nc(Cl)c1NC1=NCCN1`, for which the Potency entry in assay [1], in assay [3], in [4], in assay [6], in [7] and in assay [9] was “inactive” each time. Moreover, the Potency result in assay [10] is “inactive”. The molecule was classed as inactive in assay [2] and in [5].
With `Cc1ccccc1N1C(=O)c2cc(S(N)(=O)=O)c(Cl)cc2NC1C` (centres undefined), the Potency entry in [1], in assay [3], in [4], in [6], in [7] and in assay [9] was “inactive” throughout. Also, the result in assay [2] and in assay [5] was inactive.
On to `CC(C)(Oc1ccc(C2CC2(Cl)Cl)cc1)C(=O)O` (centres undefined), for which the Potency result in [1], in assay [3], in [4], in [6] and in assay [7] was “inactive” in each case. Moreover, the molecule was classed as inactive in [2] and in assay [5].
Consider `NC(=O)OCC(COC(N)=O)c1ccccc1`, for which the Potency entry in [1], in assay [3], in assay [4], in [6], in [7] and in assay [10] was “inactive” throughout. The molecule was classed as inactive in [2] and in assay [5].
For `NC(CO)C(=O)NNCc1ccc(O)c(O)c1O` (centres undefined), the Potency entry in assay [1], in [3], in assay [4] and in [7] was “inactive” throughout. Besides, the result in assay [2] and in assay [5] was inactive. The Potency in assay [6] is 4.23 µM (active); in assay [9], 31.6 µM (active); in [10] it was 35.5 µM (active).
As for `Cc1cnc(C(=O)NCCc2ccc(S(=O)(=O)NC(=O)NC3CCCCC3)cc2)cn1`, the Potency result in assay [1], in assay [3], in assay [4], in assay [6] and in assay [7] was “inactive” in each case. In addition, the molecule was classed as inactive in assay [2] and in assay [5].
Turning to `CN(Cc1cnc2nc(N)nc(N)c2n1)c1ccc(C(=O)N[C@@H](CCC(=O)O)C(=O)O)cc1`, the Potency result in [1], in assay [3], in assay [4], in assay [6] and in [7] was “inactive” in each case. The outcome in [2] and in assay [5] was inactive.
Consider `CCC1(c2ccccc2)C(=O)NCNC1=O`, for which the Potency result in assay [1], in assay [3], in assay [4], in [6], in [7] and in assay [10] was “inactive” in each case. In addition, the molecule was called inactive in assay [2] and in [5].
As to `O=C(CCCN1CCC(O)(c2ccc(Cl)cc2)CC1)c1ccc(F)cc1`, the Potency result in assay [1] is “inactive”. In addition, the call in assay [2] and in assay [5] was inactive. Besides, the Potency in assay [3] was 7.38 µM (active); in assay [4], 10.4 µM (active).
`CC(COc1ccccc1)N(CCCl)Cc1ccccc1` (centres undefined): the Potency result in [1], in [3], in [4] and in [6] was “inactive” in each case. In addition, the outcome in [2] and in [5] was inactive.
As to `NS(=O)(=O)c1cc2c(cc1Cl)NCNS2(=O)=O`, the Potency result in assay [1], in assay [3], in [4], in assay [6], in assay [7] and in [9] was “inactive” in each case. Besides, the molecule was called inactive in assay [2] and in [5].
As for `CN1CCN2c3ccccc3Cc3ccccc3C2C1` (centres undefined), the Potency result in assay [1], in assay [3], in assay [4] and in assay [6] was “inactive” each time. For the same molecule, the molecule was classed as inactive in assay [2] and in assay [5].
For `CCC1(C)CC(=O)NC1=O` (centres undefined), the Potency result in [1], in assay [3], in assay [4], in [6], in assay [7] and in assay [9] was “inactive” in each case. Besides, the molecule was classed as inactive in assay [2] and in assay [5].
As for `CN1C2CCC1CC(OC(=O)C(CO)c1ccccc1)C2` (centres undefined), the Potency result in [1], in assay [8], in assay [3], in [4] and in [9] was “inactive” each time. Moreover, the molecule was called inactive in [2].
As to `CC(C)C(=O)Nc1ccc([N+](=O)[O-])c(C(F)(F)F)c1`, the Potency result in assay [1], in assay [8], in [3], in assay [4], in assay [6] and in [7] was “inactive” each time. Also, the call in assay [2] and in assay [5] was inactive.
Turning to `CC(C(=O)O)c1cccc(C(=O)c2ccccc2)c1` (centres undefined), the Potency result in assay [1], in assay [3], in [4] and in [6] was “inactive” each time. For the same molecule, the result in [2] and in assay [5] was inactive.
For `CCOC(=O)C(C)(C)Oc1ccc(Cl)cc1`, the Potency result in assay [1], in assay [3], in [4], in assay [6] and in assay [7] was “inactive” throughout. Moreover, the call in [2] and in [5] was inactive.

(Values after PubChem BioAssay (NCATS).)
